Shown are actives, neighbours in structure and some others; about 12% of the full set was active somewhere.
RORg inh = inhibitors of mouse ROR gamma transcriptional activity. Drosophila S2 Gal4-RORgamma UAS-luciferase reporter, 20 h. Potency, µM (top dose mostly 53.6 µM), most hits filed as inhibitors. actives 5.4% (n = 310,000). AID 2551; further: nearly all actives have a fitted effect of over 60% in size
Target sequence (P51450 whole entry, looked up, the tested form may be a part): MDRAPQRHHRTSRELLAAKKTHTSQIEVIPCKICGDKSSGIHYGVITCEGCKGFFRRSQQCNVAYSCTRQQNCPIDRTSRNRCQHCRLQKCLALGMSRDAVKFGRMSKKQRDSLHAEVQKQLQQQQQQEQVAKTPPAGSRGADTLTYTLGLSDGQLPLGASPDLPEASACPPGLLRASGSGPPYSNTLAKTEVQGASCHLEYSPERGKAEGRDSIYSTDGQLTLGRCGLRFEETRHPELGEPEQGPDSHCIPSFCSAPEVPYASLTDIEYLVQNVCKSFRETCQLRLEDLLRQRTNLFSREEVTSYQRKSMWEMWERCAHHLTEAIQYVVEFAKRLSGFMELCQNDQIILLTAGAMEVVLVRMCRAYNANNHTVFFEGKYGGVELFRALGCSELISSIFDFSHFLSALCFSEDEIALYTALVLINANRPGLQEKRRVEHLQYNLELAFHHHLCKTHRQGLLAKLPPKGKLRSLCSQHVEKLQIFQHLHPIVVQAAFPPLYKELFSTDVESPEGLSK
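Stably transfected Drosophila Schneider cells are the test system, with ROR gamma fused to Gal4 and luciferase under UAS control; luminescence is read after 20 hr of 700 uM copper sulfate induction at ambient temperature.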
Sfp PPTase inh = blocks B. subtilis Sfp PPTase activity; Biochemical Sfp PPTase activity, qHTS; Potency, µM, most hits filed as inhibitors; Q9F4F7; AID 1490; actives 3.5% (n = 310,000);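 further: the enzyme is Sfp with the accession as filed and its product quenches rhodamine fluorescence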
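Fluorescence-quenching assay: 15 nM Sfp-PPTase preincubated 15 min at room temperature with compound, then 5 uM rhodamine-CoA and 12.5 uM BHQ-2-labelled YbbR peptide added. Fluorescence (ex 525/em 598 nm) read at start and after 30 min; difference gives rate.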
PLK1 PBD inh = PLK1 (human) polo-box domain binding inhibition; Plk1 PBD binding of FITC phosphopeptide, fluorescence polarization; Potency, µM, usual class: inhibitors; actives 2.8% (n = 360,000); P53350; AID 720504; further: series mostly up to about 57 µM; nearly all actives have a fitted effect of over 65% in size
VP16 counter = inhibits Gal4-VP16 luciferase reporter, ROR gamma counter-screen; actives 3.5% (n = 310,000); Drosophila S2 Gal4-VP16 UAS-luciferase, luminescence, 20 h; Potency, µM (top dose mostly 53.6 µM), most hits filed as inhibitors;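 further: Gal4-VP16 expression switched on by copper sulfate through the metallothionein promoter; nearly all actives have a fitted effect of over 50% in size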
ALDH1A1 block = inhibitors of human aldehyde dehydrogenase 1A1 | Potency, µM (series often up to 75.3 µM), most hits filed as inhibitors | actives 7.3% (n = 220,000) | Purified ALDH1A1, NADH fluorescence, propionaldehyde substrate; active means well fitted inhibition curve with a large enough effect, not every such curve was filed as active; inconclusive means small, poorly fitted or top-dose-only effect, or another doubt; inactive means no such curve, though single readings can be large or run the other way
Numbers stand for hits; - = inactive; ? = inconclusive; . = no result shown; [ ] = another dose, or the depositor's remark. Unless noted, the call rests on the fitted dose curve; in most records, active means well fitted curve in the direction sought with a large enough effect; inconclusive means small, poorly fitted or top-dose-only effect, or another doubt; inactive means no such curve, though single readings can be large; an effect the other way counts as inactive or inconclusive.

SMILES	RORg inh	Sfp PPTase inh	PLK1 PBD inh	VP16 counter	ALDH1A1 block
CCCC(=O)NC(=S)Nc1ccccc1F	3.98µM	-	-	?	-
COc1ccc(S(=O)(=O)Nc2ccc(S(=O)(=O)N(C)C)cc2)cc1[N+](=O)[O-]	-	-	-	-	13µM
Nn1c(SCc2cn3cc(Cl)ccc3n2)nnc1-c1ccncc1	-	-	10.6µM	-	?
CC1=C(C(N)=O)C(c2cccs2)NC(=O)N1 (centres undefined)	-	-	-	-	.
Nn1c(SCC(=O)Nc2ccc3c(c2)OCCO3)nnc1-c1cccnc1	-	-	-	-	.
Cc1cccc(NC(=S)NNC(=O)c2csc(C(C)C)c2)c1	-	-	-	-	13µM
Cc1ccnc(NC(=O)/C=C/c2ccccc2[N+](=O)[O-])c1	-	-	.	-	?
COc1ccc(-c2cn(-c3ccc(C)cc3C)c(=O)[nH]2)cc1OC	-	-	-	-	?
CN(C)C(=O)CSc1nnc(-c2cccnc2)n1-c1ccccc1	-	-	-	-	-
Cc1ccc2c(CN3CCN(c4ccccc4)CC3)cc(=O)oc2c1	.	.	-	.	.
CC(C)C(=O)NC(c1cccs1)c1cc([N+](=O)[O-])c2cccnc2c1O (centres undefined)	3.2µM	?	-	3.5µM	-
O=C(NC(=S)Nc1ccc(O)cc1)c1ccccc1Cl	-	-	-	-	18µM
CCCn1c(=O)c(C(=O)NCc2ccccn2)c(O)c2ccccc21	10µM	-	-	?	?
CNC(=O)[C@H](C)[C@H]1C[C@]1(C)[C@H](NC(=O)OCc1ccccc1)c1ccccc1	-	-	.	-	7.94µM
COc1cc2cccc(OC)c(=O)c2c(OC)c1OC	-	?	-	-	-
CCOC(=O)c1cnc2ccc(C(=O)OC)cc2c1Nc1ccc(C(=O)O)cc1	-	-	-	-	-
CCOc1ccc(/C(O)=C2\C(=O)C(=O)N(CCN(C)C)C2c2cccc(OC)c2OC)cc1Cl (centres undefined)	-	-	-	-	?
COc1cccc(-c2cncnc2NCc2ccccc2)c1	?	-	.	-	?
COc1ccc(CCNCC(=O)Nc2ccc(C)c(S(=O)(=O)N(C)C)c2)cc1OC	-	?	-	-	16µM
O=C(Nc1cccc(Cl)c1)c1cnccn1	-	-	-	-	.
CN1CCN(C(=O)c2ccc(CSc3ccc(Cl)cc3)cc2)CC1	?	-	-	-	-
CC1CCN(C(=O)CSc2nc3[nH]ncc3c(=O)[nH]2)CC1	-	-	-	-	11.2µM
CCc1ccc(C)c(OC(=O)c2cncc(Br)c2)c1	-[1.91 µM]	-	-	-	.
Cc1ccc2nc(-c3ccc(NC(=S)NC(=O)C(C)C)cc3)sc2c1	1.1µM	-	-	2.8µM	?
COc1ccccc1NC1=C(N2CCCCC2)C(=O)c2ccccc2C1=O	-	-	-	?	10µM
SMILES	RORg inh	Sfp PPTase inh	PLK1 PBD inh	VP16 counter	ALDH1A1 block
CCC(Oc1ccccc1)C(=O)Nc1nc2c(s1)C(=O)CC(C)(C)C2 (centres undefined)	-	-	-	-	13µM
CC1(C)Cc2c(sc(NC(=O)Cc3ccccc3)c2C#N)CO1	-	-	?	-	.
O=S1(=O)CC(N2CCCCC2)CN1C1CCCCC1 (centres undefined)	.	.	-	.	.
CC(=O)N1c2cc3ccccc3cc2N(C(C)=O)c2cc3ccccc3cc21	.	.	-	.	.
C=CCNC(=S)NNC(=O)CCC(O)CCCCC (centres undefined)	10µM	-	-	-	-
CCN(CC(=O)Nc1ccc(NC(C)=O)cc1)CC(=O)Nc1ccc(Cl)c(Cl)c1	-	56µM	-	-	.
CO[C@H](C(=O)N(C)C[C@@H]1OCc2ccccc2-c2c(n(C)c3ccccc23)C(=O)N([C@H](C)CO)C[C@@H]1C)c1ccccc1	.	.	-	.	.
C[C@H]1CN([C@@H](C)CO)C(=O)c2cc(Br)cnc2O[C@H]1CN(C)S(=O)(=O)c1ccccc1F	.	.	-	.	.
Cc1cn(CC(=O)NCc2nc3ccccc3[nH]2)c(=O)[nH]c1=O	.	.	-	.	.
Cn1c(OCc2cccnc2)nc2c1c(=O)n(Cc1ccc(F)cc1)c(=O)n2C	-	-	-	-	.
CCCC(=O)Nc1sc(C)c(C)c1C#N	-	-	21µM	-	?
